Measurements taken from PubChem BioAssay (NCI).
The panel holds about 79,000 compounds, 15% with a hit somewhere; the sample as a whole holds those more often. A number with no mark means an inactive call. Active and inactive are the calls of the source. Rule as the data show it: active = growth inhibition above about 70%; inactive = the rest.

Experiments:
[1] = NCI Yeast Anticancer Drug Screen. Data for the rad52 strain (AID 147);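 also: 0% = growth of vehicle-treated control cultures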; details: S. cerevisiae rad52 mutant growth inhibition, stronger effect = higher value
Method in brief: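 Screen used a yeast mutant impaired in DNA repair. After compound exposure, growth was measured. Values reflect inhibition compared with vehicle-treated cells.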

[2] = NCI Yeast Anticancer Drug Screen. Data for the wt1 strain (AID 149);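 also: 0% = growth of vehicle-treated wt1 cultures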; details: S. cerevisiae wt1 strain (SPY 50644) growth inhibition, stronger effect = higher value
Method in brief: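 The wt1 strain was treated with compounds, and growth was compared with vehicle-treated cultures to give inhibition.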

[3] = NCI Yeast Anticancer Drug Screen. Data for the mgt1 strain (AID 153); details: S. cerevisiae mgt1 mutant growth inhibition, stronger effect = higher value
Method in brief: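 Genetically defined yeast (mgt1) treated with compound; inhibition of growth expressed against vehicle-treated controls.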

[4] = NCI Yeast Anticancer Drug Screen. Data for the rad50 strain (AID 155);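 also: 0% = growth of vehicle-only cultures of the same strain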; details: S. cerevisiae rad50 strain growth inhibition, stronger effect = higher value
Method in brief: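 Cells are treated with compound, grown, and their growth is then scored against vehicle-only cultures of the same repair-deficient yeast strain.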

[5] = NCI Yeast Anticancer Drug Screen. Data for the mec2-1 strain (AID 157); details: S. cerevisiae mec2-1 strain, stronger effect = higher value
Method in brief: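 Readout is yeast growth inhibition, normalised to vehicle-treated controls, in the mec2-1 strain exposed to compound.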

[6] = NCI Yeast Anticancer Drug Screen. Data for the rad14 strain (AID 159);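 also: 0% = growth of vehicle-treated control cultures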; details: S. cerevisiae rad14 strain growth inhibition, stronger effect = higher value
Method in brief: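 Readout: yeast growth inhibition, referenced to vehicle-only cultures. Strain bears a defined alteration in DNA damage repair.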

[7] = NCI Yeast Anticancer Drug Screen. Data for the sgs1 mgt1 strain (AID 161);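 also: 0% = growth of cultures given vehicle only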; details: S. cerevisiae sgs1 mgt1 strain, stronger effect = higher value
Method in brief: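 Growth of a repair-deficient yeast mutant was monitored after compound treatment and expressed as inhibition relative to vehicle-treated cultures.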

[8] = NCI Yeast Anticancer Drug Screen. Data for the CLN2oe strain (AID 163);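 also: 0% = growth of vehicle-only control cultures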; details: S. cerevisiae CLN2oe strain, stronger effect = higher value
Method in brief: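 Values reflect how much compound exposure reduced yeast growth, referenced to vehicle-exposed cells. Assay organism is a strain with a defined genetic change affecting cell-cycle control.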

[9] = NCI Yeast Anticancer Drug Screen. Data for the cln2 rad14 strain (AID 165);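 also: 0% = growth equal to vehicle treated cultures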; details: S. cerevisiae cln2 rad14 strain, stronger effect = higher value
Method in brief: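 Relative to vehicle controls, growth inhibition of compound-treated cln2 rad14 yeast was recorded.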

[10] = NCI Yeast Anticancer Drug Screen. Data for the bub3 strain (AID 167); details: S. cerevisiae bub3 mutant strain, stronger effect = higher value
Method in brief: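 Part of a panel of yeast mutants defective in DNA damage repair or cell cycle regulation. Each strain is grown with compound, and inhibition is calculated relative to solvent-treated cultures.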

[11] = NCI Yeast Anticancer Drug Screen. Data for the wt2 strain (AID 169);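 also: 0% = growth of vehicle-treated yeast cultures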; details: S. cerevisiae wt2 strain growth inhibition, stronger effect = higher value
Method in brief: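 Values express reduction in yeast growth under compound treatment, referenced to vehicle-treated cells.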

[12] = NCI Yeast Anticancer Drug Screen. Data for the mlh1 strain (AID 171);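 also: 0% = growth of vehicle-treated control cultures of the same strain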; details: S. cerevisiae mlh1 strain growth inhibition, stronger effect = higher value
Method in brief: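 Steps: expose the defined-mutant yeast strain to compound; expose a parallel culture to vehicle; measure growth; express compound effect as inhibition relative to the vehicle culture.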

[13] = NCI Yeast Anticancer Drug Screen. Data for the sgs1 strain (AID 173);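 also: 0% = growth of vehicle-only control cultures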; details: S. cerevisiae sgs1 mutant, stronger effect = higher value
Method in brief: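 Treat defined-mutant yeast with compound; measure growth; calculate inhibition relative to vehicle-treated cells.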

[14] = NCI Yeast Anticancer Drug Screen. Data for the mlh1 rad18 strain (AID 175); details: S. cerevisiae mlh1 rad18 strain growth inhibition, stronger effect = higher value
Method in brief: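 Test agents were incubated with a yeast strain of defined genotype (DNA damage repair defect). Inhibition of growth was derived by comparison with vehicle-exposed cultures.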

[15] = NCI Yeast Anticancer Drug Screen. Data for the rad18 strain (AID 177); details: S. cerevisiae rad18 mutant growth inhibition, stronger effect = higher value
Method in brief: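 A genetically defined yeast mutant impaired in DNA damage repair was treated with test compounds, then its growth was measured against cultures receiving vehicle alone.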

[16] = at 5.0 µM (retest, dose inferred, filed as 0.5)
[17] = at 50.0 µM (retest, dose inferred, filed as 5.0)

## O=c1ccc2ccccc2c2ccccc12
[1]; at 1.2 µM
  growth inhibition: -49%
[1]; at 3.7 µM
  growth inhibition: -33%
[1]; at 11.0 µM
  growth inhibition: 52%
[1]; at 33.0 µM
  growth inhibition: 97% (active)
[1]; at 100.0 µM
  growth inhibition: 99% (active)
[2]; at 1.2 µM
  growth inhibition: -17%
[2]; at 3.7 µM
  growth inhibition: 18%
[2]; at 11.0 µM
  growth inhibition: 76% (active)
[2]; at 33.0 µM
  growth inhibition: 98% (active)
[2]; at 100.0 µM
  growth inhibition: 99% (active)
[3]; at 1.2 µM
  growth inhibition: 3%
[3]; at 3.7 µM
  growth inhibition: 21%
[3]; at 11.0 µM
  growth inhibition: 79% (active)
[3]; at 33.0 µM
  growth inhibition: 99% (active)
[3]; at 100.0 µM
  growth inhibition: 99% (active)
[4]; at 1.2 µM
  growth inhibition: -13%
[4]; at 3.7 µM
  growth inhibition: 7%
[4]; [16]
  growth inhibition: -2%
[4]; at 11.0 µM
  growth inhibition: 66%
[4]; at 33.0 µM
  growth inhibition: 97% (active)
[4]; [17]
  growth inhibition: 98% (active)
[4]; at 50.0 µM
  growth inhibition: 90.9% (active)
[4]; at 100.0 µM
  growth inhibition: 97% (active)
[5]; at 1.2 µM
  growth inhibition: -3%
[5]; at 3.7 µM
  growth inhibition: 22%
[5]; [16]
  growth inhibition: 1%
[5]; at 11.0 µM
  growth inhibition: 82% (active)
[5]; at 33.0 µM
  growth inhibition: 99% (active)
[5]; [17]
  growth inhibition: 99% (active)
[5]; at 50.0 µM
  growth inhibition: 93.9% (active)
[5]; at 100.0 µM
  growth inhibition: 100% (active)
[6]; at 1.2 µM
  growth inhibition: -9%
[6]; at 3.7 µM
  growth inhibition: 1%
[6]; at 11.0 µM
  growth inhibition: 63%
[6]; at 33.0 µM
  growth inhibition: 98% (active)
[6]; at 100.0 µM
  growth inhibition: 97% (active)
[7]; [16]
  growth inhibition: 6%
[7]; [17]
  growth inhibition: 98% (active)
[7]; at 50.0 µM
  growth inhibition: 91.6% (active)
[8]; at 1.2 µM
  growth inhibition: 20%
[8]; at 3.7 µM
  growth inhibition: 25%
[8]; at 11.0 µM
  growth inhibition: 87% (active)
[8]; at 33.0 µM
  growth inhibition: 100% (active)
[8]; at 100.0 µM
  growth inhibition: 100% (active)
[9]; [16]
  growth inhibition: 5%
[9]; [17]
  growth inhibition: 99% (active)
[9]; at 50.0 µM
  growth inhibition: 90.4% (active)
[10]; at 1.2 µM
  growth inhibition: 5%
[10]; at 3.7 µM
  growth inhibition: 47%
[10]; [16]
  growth inhibition: 50%
[10]; at 11.0 µM
  growth inhibition: 88% (active)
[10]; at 33.0 µM
  growth inhibition: 98% (active)
[10]; [17]
  growth inhibition: 99% (active)
[10]; at 50.0 µM
  growth inhibition: 90.6% (active)
[10]; at 100.0 µM
  growth inhibition: 98% (active)
[11]; at 1.2 µM
  growth inhibition: -27%
[11]; at 3.7 µM
  growth inhibition: 2%
[11]; at 11.0 µM
  growth inhibition: 69%
[11]; at 33.0 µM
  growth inhibition: 98% (active)
[11]; at 100.0 µM
  growth inhibition: 99% (active)
[12]; at 1.2 µM
  growth inhibition: 15%
[12]; at 3.7 µM
  growth inhibition: 55%
[12]; at 11.0 µM
  growth inhibition: 83% (active)
[12]; at 33.0 µM
  growth inhibition: 99% (active)
[12]; at 100.0 µM
  growth inhibition: 99% (active)
[13]; at 1.2 µM
  growth inhibition: -2%
[13]; at 3.7 µM
  growth inhibition: 12%
[13]; at 11.0 µM
  growth inhibition: 69%
[13]; at 33.0 µM
  growth inhibition: 98% (active)
[13]; at 100.0 µM
  growth inhibition: 98% (active)
[14]; [16]
  growth inhibition: 39%
[14]; [17]
  growth inhibition: 99% (active)
[14]; at 50.0 µM
  growth inhibition: 90.9% (active)
[15]; at 1.2 µM
  growth inhibition: -4%
[15]; at 3.7 µM
  growth inhibition: -3%
[15]; at 11.0 µM
  growth inhibition: 76% (active)
[15]; at 33.0 µM
  growth inhibition: 97% (active)
[15]; at 100.0 µM
  growth inhibition: 97% (active)
